# Compounds with a hit are over-represented: about 3.6% of the library has one in this group of screens.
# HSF1 inhib: HSF1 inhibitors in luciferase reporter cells, primary screen, cell-based, NIH3T3, luminescence | actives 0.77% (n = 300,000) | activity change, negative = inhibition, % at 7.5 µM (by protocol) | AID 2098, 2009 | NIH3T3-HGL HSE-luciferase, MG132-induced, luminescence 8 h; hits give low values;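 active = more than half of replicate wells show activity change below -50%, luminescence cut by over half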;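 also: luciferase reports HSF-1 transcriptional activity via heat shock element; 0% = median of DMSO wells and -100% = zero luminescence signal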
# LGR2 inh: inhibitors of bursicon-induced LGR2 CRE-luciferase signal, primary screen, cell-based, HEK293, CRE-luciferase reporter, bursicon stimulation; Drosophila bursicon receptor LGR2 (rickets); bursicon-stimulated, 4 h; inhibition, % at 9.99 µM; actives 0.35% (n = 380,000);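 active = drop in luminescence signal, shown as inhibition above about 50% in the replicate tests, limit read from the data, passing the limit was not always enough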;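 also: agonist challenge used bursicon conditioned medium at about half maximal strength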
# TROY signal inh: inhibitors of TROY-driven NF-kB signaling, primary screen, Q293 LMP1-TROYcd cells, NF-kB luciferase, uHTS. Q293 LMP1-TROYcd NF-kB luciferase reporter, 4 h. inhibition, % at 10 µM. actives 0.98% (n = 360,000). AID 1347056, 2019;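 active = compounds whose plate-normalised and pattern-corrected inhibition of the luciferase reporter signal at the single screening dose is 50% or more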
# LMP1 NFkB inh: EBV LMP1-driven NF-kappaB luciferase reporter inhibitors, primary screen, cell-based, luminescence, single point. LMP1-induced NF-kappaB luciferase reporter cells. actives 0.69% (n = 350,000). inhibition, % at 12.5 µM. AID 504558, 2011; in the data active = inhibition above about 41%;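 also: 0% = neutral control wells and 100% = reference inhibitor control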
# HSF-1 act: HSF-1 activators, primary screen, NIH3T3-HGL cells, MG132 stress, luminescence, single point | actives 1.7% (n = 300,000) | NIH3T3-HGL HSF-1 luciferase reporter, 8 h; 100% = twice DMSO control signal | AID 504408, 2011 | activation, % at 9 µM;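 active = mean replicate activation of at least 50% with a set share of replicates each reaching 50%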;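 also: 0% = median of the neutral control wells and 100% = twice that signal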
# TWEAK-Fn14 inh: inhibitors of TWEAK-Fn14 signaling, primary screen, luciferase reporter cells, uHTS. AID 1159606, 2016. inhibition, % at 10 µM. TWEAK-stimulated Fn14 reporter cells, luciferase luminescence, 8 h. actives 2% (n = 360,000); in the data active = inhibition above about 50%
# * marks the source's active call; other numbers are inactive results; u = inconclusive; x = not tested or not shown.
SMILES,HSF1 inhib,LGR2 inh,TROY signal inh,LMP1 NFkB inh,HSF-1 act,TWEAK-Fn14 inh
O=C(Nc1cc2nn(-c3ccccc3)nc2cc1Cl)c1ccco1,18,x,27,-98,-5,-8
COc1ccc(NC(=O)c2ccco2)cc1N,-57*,x,-36,-13,-63,-10
COCCCn1cnnc1SCC(=O)Nc1ccc(S(=O)(=O)N2CCCC2)cc1,-10,x,-10,60*,-6,-22
Cc1nnc(N/N=C/c2ccc([N+](=O)[O-])cc2)n1N,20,1,55*,1,39,-12
C=C1C(=O)OC2CC1C(OC(C)=O)CC(C)=CCCC(C)=CCCC2(C)O (stereo unspecified),x,x,38,x,x,71*
O=[N+]([O-])c1ccc(-c2cnc(SC(c3ccccc3)c3ccccc3)[nH]2)cc1,12,u,62*,8,10,79*
COc1cccc2[nH]c3c(N4CCc5ccccc5C4)ncnc3c12,43,x,x,x,60*,x
c1ccc(CCSc2nccn2-c2ccccc2)cc1,36,-91,-43,-46,58*,-11
COCC(=O)N(C[C@H]1N[C@H](CO)[C@@H]1c1ccc(C2=CCCC2)cc1)C(C)C,x,6,x,x,x,x
COCCN(C(=O)COC(=O)/C=C/c1ccc(C(F)(F)F)cc1)c1c(N)n(Cc2ccccc2)c(=O)[nH]c1=O,-67*,3,-9,8,-74,12
COc1ccc(S(=O)(=O)N(C)C[C@H]2Oc3ccc(NC(=O)CCC(F)(F)F)cc3CC(=O)N([C@@H](C)CO)C[C@H]2C)cc1,x,5,x,x,x,x
C[C@H](NC(=O)C[C@@H]1C[C@H]2c3cc(N(C)C)ccc3O[C@H]2[C@@H](CO)O1)c1ccccc1,x,2,x,x,x,x
C[C@@H]1CN([C@H](C)CO)C(=O)c2cc(C#CC(C)(C)O)cnc2O[C@H]1CN(C)C(=O)C1CCOCC1,x,-10,x,x,x,x
COc1ccc(NC(=O)c2ocnc2C)cc1OC,3,x,-2,6,17,15
CN1C2CCC1/C(=C\c1ccccc1F)C(=O)/C2=C/c1ccccc1F,75,20,20,4,106*,83*
CNC[C@@H]1Oc2ccc(NC(=O)NC3CCCCC3)cc2C(=O)N([C@@H](C)CO)C[C@H]1C,x,-4,x,x,x,x
O=C(C[C@@H]1C=C[C@@H](NS(=O)(=O)c2ccc(F)cc2)[C@H](CO)O1)N1CCN(c2ccccc2)CC1,x,3,x,x,x,x
O=C1Nc2ccccc2N(O)N1c1cc(-c2ccccc2Cl)no1,-3,x,1,17,2,55*
CC(=O)N1[C@H](CO)[C@H](c2ccc(C3=CCCC3)cc2)C12CN(C(=O)C1CC1)C2,x,1,x,x,x,x
O=C(Cc1ccc(F)cc1)Nc1nc(-c2ccc(F)c(F)c2)cs1,-5,21,75*,-4,-3,45
C=CCn1cc(/C=N/Nc2nc3ccccc3[nH]2)c2ccccc21,181,-12,13,-34,268*,53*
CO[C@@H]1CN(C)C(=O)c2ccc(NS(=O)(=O)c3ccccc3)cc2OC[C@@H](C)N(C(=O)NC(C)C)C[C@H]1C,x,27,x,x,x,x
COc1ccc(C)cc1S(=O)(=O)N1CCN(C(=O)c2ncoc2-c2ccc(C)cc2)CC1,-3,12,-2,2,10,85*
Brc1ccc2nc(N3CCN(c4ccccc4)CC3)sc2c1,41,-34,-28,-9,73*,-56
O=C(c1ccccc1)c1c2c(cc3sc4ccccc4[n+]13)-c1cccc3cccc-2c13,x,48,40,-15,x,60*
SMILES,HSF1 inhib,LGR2 inh,TROY signal inh,LMP1 NFkB inh,HSF-1 act,TWEAK-Fn14 inh
COCCCNC1=C(Cl)C(=O)c2ccccc2C1=O,18,-3,-18,1,46,-6
Cc1csc(NC(=O)/C=C/c2ccc(C)o2)n1,19,-31,6,-6,30,8
Cc1ccc(NC(=O)c2noc3c2CCCCC3)cc1C,-11,x,30,-29,-12,20
C[C@@H]1CN([C@H](C)CO)S(=O)(=O)c2ccc(-c3ccccc3)cc2O[C@@H]1CN(C)C(=O)c1ccccc1F,x,9,x,x,x,x
CC(C)OCCCNC1=C(Cl)C(=O)c2ccccc2C1=O,27,-37,-21,x,42,-12
CN(C)P(=O)(Nc1cccc2ccccc12)Nc1cccc2ccccc12,x,11,48,3,x,76*
CCCNC(=O)C[C@@H]1CC[C@H]2[C@H](COc3ccc(NC(=O)c4cccc(Cl)c4)cc3C(=O)N2C)O1,x,-6,x,x,x,x
S=C(Nc1cccc(Cl)c1)Nc1cccc2cnccc12,x,x,34,2,x,76*
Cc1ccc(O)c(-c2cc(-c3ccccc3[N+](=O)[O-])[nH]n2)c1,42,-30,-40,-25,59*,9
O=C(/C=C/c1ccco1)Nc1nc(-c2ccccn2)cs1,-1,22,-27,-1,11,15
O=C(NC(=O)c1ccccc1)Nc1ccccc1,27,37,10,22,46,72*
CCOc1cccc(C(=O)Nc2ccc3ccccc3c2)c1,4,66*,15,-25,16,52*
Cc1sc(NC(=O)CSC2=NCCS2)nc1-c1ccccc1,6,x,5,0,35,23
CC(/C=C1\SC(=S)N(c2ccc(C(=O)O)cc2)C1=O)=C\c1ccccc1,4,13,45,4,2,58*
O=C(C[C@H]1C[C@H]2c3cc(NC(=O)CC4CC4)ccc3O[C@H]2[C@H](CO)O1)NCc1ccc(-c2ccccc2)cc1,x,10,x,x,x,x
O=C(c1ccc2c(=O)n(C3CCCC3)c(=S)[nH]c2c1)N1CCc2ccccc21,38,x,20,-7,91*,10
C[C@@H]1CN([C@H](C)CO)C(=O)c2cccc(NC(=O)Nc3ccc4c(c3)OCO4)c2O[C@@H]1CN(C)C(=O)Nc1ccc2c(c1)OCO2,x,20,x,x,x,x
CCN(C(=O)COC(=O)c1c2c(nc3ccccc13)/C(=C/c1ccccc1)CC(C)C2)C1CCS(=O)(=O)C1 (stereo unspecified),49,18,-5,-27,84*,-2
C=CC[n+]1c(-c2ccc(OC)cc2)csc1NNC(=O)Nc1ccccc1,26,-42,-28,3,54*,4

# Source: PubChem BioAssay (several laboratories)
